# Compound activity (PubChem)
# Compounds with a hit are over-represented: about 4.7% of the library has one in this group of screens.
# SKKanGAS inh: S. pyogenes SKKanGAS growth inhibitors in kanamycin, primary screen, streptokinase expression inhibitor project, SKKanGAS strain, BacTiter-Glo luminescence; 1.3% of 300,000 active; inhibition, % at 7.5 µM; 6 h; AID 1662, 2009;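 active = mean replicate score, as percent of positive control median, at least 50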;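 also: strain carries kanamycin resistance gene driven by streptokinase promoter and grows in 40 µg/ml kanamycin; loss of luminescence reflects streptokinase promoter inhibition or plain growth inhibition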
# PfHsp90 set2: growth inhibition of PfHsp90-expressing yeast, primary screen, antimalarial PfHsp90 inhibitor project, S. cerevisiae, BacTiter-Glo luminescence, single point, set 2; BacTiter-Glo ATP, 48 h; yeast lacking PDR1 and PDR3 efflux regulators; inhibition, % at 9.4 µM; 0.32% of 310,000 active;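 active = every replicate shows inhibition above about 80%, whatever the replicate mean, limit read from the data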
# tim23-1 inh: growth inhibitors of tim23-1 mutant yeast, primary screen, luminescence, uHTS; S. cerevisiae tim23-1 growth, BacTiter-Glo luminescence, 24 h; inhibition, % at 20 µM; 1.3% of 330,000 active;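 active = growth inhibition of the mutant yeast at or above 50%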;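 also: temperature-sensitive mutant grown at 25 °C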
# TIM10 inh: growth inhibitors of isogenic TIM10 control yeast, primary screen, counter-screen for tim10-1 yeast inhibitor project, luminescence, uHTS; S. cerevisiae TIM10 strain growth, BacTiter-Glo luminescence, 24 h; inhibition, % at 10 µM; 1.4% of 330,000 active; AID 463195, 2010;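 active = inhibition of 40% or more at the single tested concentration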;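 also: wild-type TIM10 isogenic control strain grown at permissive 25 °C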
# EBI2 antag: EBI2 receptor antagonists, beta-arrestin recruitment, primary screen, cell-based, luminescence, 7a,25-OHC stimulation, uHTS. 0.81% of 360,000 active. inhibition, % at 5 µM. AID 651636, 2012. 7a,25-OHC stimulated; in the data active = inhibition above about 38%;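 also: enzyme fragment complementation signal reports receptor beta-arrestin coupling in cells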
# Target sequence (P32249 whole entry, looked up, the tested form may be a part): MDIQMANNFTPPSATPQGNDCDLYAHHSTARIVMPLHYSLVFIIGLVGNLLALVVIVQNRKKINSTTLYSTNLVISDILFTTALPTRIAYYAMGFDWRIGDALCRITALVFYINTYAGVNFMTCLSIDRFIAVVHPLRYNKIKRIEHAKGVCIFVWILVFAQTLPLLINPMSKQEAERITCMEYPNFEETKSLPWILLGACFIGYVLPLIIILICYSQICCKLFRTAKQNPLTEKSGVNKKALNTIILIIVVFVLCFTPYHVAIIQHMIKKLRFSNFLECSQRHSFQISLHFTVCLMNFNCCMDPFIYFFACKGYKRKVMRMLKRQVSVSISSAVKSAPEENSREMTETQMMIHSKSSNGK
# tim10-1 inh: growth inhibitors of tim10-1 mutant yeast, primary screen, luminescence, uHTS. S. cerevisiae tim10-1 ts strain growth, BacTiter-Glo, 24 h. inhibition, % at 20 µM. 2.2% of 330,000 active;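 active = inhibition of at least 40%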;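 also: mutant grown at 25 °C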
# EBI2 conf: EBI2 antagonist hit retest, beta-arrestin, confirmation, cell-based, single concentration, luminescence, 7a,25-OHC stimulation; 7a,25-OHC antagonism; shares compounds with EBI2 antag; inhibition, % at 5 µM; 29% of 2,400 active;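 active = inhibition of at least 50%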
# EBI2 agonist: EBI2 agonist activity of antagonist hits, confirmation, counter-screen for EBI2 antagonist project, cell-based, single concentration, agonist mode, luminescence. shares compounds with EBI2 antag. EBI2-expressing cells, 60 min; 0% vehicle, 100% 7α,25-dihydroxycholesterol control. activation, % at 5 µM. 2,400 tested, under 10 active;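 active = activation of at least 50%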
# bGal counter: E. coli beta-galactosidase enzyme inhibition, confirmation, counter-screen for EBI2 antagonist project, biochemical, luminescence, single concentration | shares compounds with EBI2 antag | purified beta-galactosidase, luminescent Galacton Star, 15 min | inhibition, % at 5 µM | 1% of 2,400 active | AID 652176, 2013;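 active = replicate-average signal at least 3 plate SD below neutral wells, shown as high inhibition, flagging enzyme-inhibiting false positives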;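 also: higher means stronger loss of beta-gal luminescence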
# Hits are given with their value; – = inactive; · = no result shown.
SMILES,SKKanGAS inh,PfHsp90 set2,tim23-1 inh,TIM10 inh,EBI2 antag,tim10-1 inh,EBI2 conf,EBI2 agonist,bGal counter
C=C1C(=O)OC2C1CCC(C)C1(O)C=CC(=O)C21C (configuration not stated),·,–,·,·,–,·,·,·,·
CCOC(=O)[C@]12Cc3ccccc3[C@H]1N(C(C)C)C(=O)c1ccccc12,·,·,·,·,–,·,·,·,·
Cc1cc(N2CCCC2)ccc1C=C(C#N)C#N,–,–,–,–,–,–,·,·,·
CN(C(=O)Oc1ccc(C(=O)c2ccc(Cl)cc2)cc1)c1ccccc1,–,–,–,–,79.0,–,56.1,–,–
COC(=O)C1=C(c2ccc(F)cc2OCc2ccccc2)C[C@@H]2CC[C@H]1N2C(=O)N1CCC(O)(c2ccc(Cl)cc2)CC1,·,–,–,–,52.4,–,–,–,–
Cc1ccccc1[N+](=O)[O-],·,–,–,–,–,–,·,·,·
O=C(COc1ccccc1)N1CCN(CCN2C(=O)c3cccc4cccc(c34)C2=O)CC1,–,–,–,–,49.9,–,–,–,–
Cc1nc(C)c(C(=O)NN=Cc2ccc(N(CCCl)CCCl)cc2)s1,·,–,·,·,–,·,·,·,·
CCn1cc(CN2CCCC(C(=O)c3sccc3C)C2)cn1 (configuration not stated),–,–,–,–,–,–,·,·,·
CCOC(=O)[C@]12Cc3ccc(C)cc3[C@H]1N(C1CCCCC1)C(=O)c1cc(OC)ccc12,·,·,·,·,52.1,·,–,–,–
CCOC(=O)c1cncn1C(C)c1ccccc1 (configuration not stated),–,–,–,–,47.9,–,–,–,–
Cc1ccc(-c2cc(-c3ccc(C)cc3)[n+](-c3ccc(C(=O)O)cc3)c(-c3ccc(C)cc3)c2)cc1,–,–,–,–,–,–,·,·,·
Nc1ccc(Cc2ccc(N)cc2)cc1,·,–,·,·,–,·,·,·,·
COc1ccc(OCC(=O)N2CCN(CC3CC4C=CC3C4)CC2)cc1 (configuration not stated),–,–,–,–,83.3,–,56.1,–,–
CCOC(=O)[C@]12Cc3cc(OC)ccc3[C@H]1N(C)C(=O)c1cc(OC)ccc12,·,·,·,·,–,·,·,·,·
COc1ccc(-c2nn(CCC#N)cc2C(=O)Nc2ccccc2)cc1OC,–,–,–,–,–,–,·,·,·
